# Source: PubChem (National Center for Advancing Translational Sciences (NCATS))
# FMDV inh: antivirals against foot and mouth disease virus. FMDV antiviral cell-based qHTS. Potency, µM (highest dose often 57.9 µM), without a hit: at the top dose activity change, negative = inhibition, most hits filed as inhibitors. 410,000 compounds, 1.2% hits. AID 1159524; calls by dose curve; tested in HEK293T cells; further: read-out not given here; potency means the concentration at half of the fitted maximal effect; nearly all actives have a fitted effect of over 45% in size
# TbPYK inhibitor: inhibitors of Trypanosoma brucei pyruvate kinase. 410,000 compounds, 0.12% hits. Potency, µM (doses to about 76.8 µM), for inactives: at the highest dose activity, negative = inhibition, most hits filed as inhibitors. TbPYK enzyme, Kinase-Glo Plus ATP luminescence, 45 min. Q57TT1; further: potency means the concentration at half of the fitted maximal effect; nearly all actives have a fitted effect of over 50% in size
#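 Assay buffer: 50 mM TEA pH 7.2, 100 mM KCl, 10 mM MgCl2, 0.05% BSA, 0.01% Tween-20. Pyruvate kinase from T. brucei plus substrate met compound, then ADP (130 uM final). Luminescence was read post 45 min RT.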
# RE007 growth inh: less growth of the S. pombe RE007 Vpr strain; S. pombe RE007 Vpr strain, BacTiter-Glo ATP luminescence, 24 h; Potency, µM (top dose mostly 92.2 µM), for inactives: at the highest dose activity change, negative = less growth, most hits filed as inhibitors; 360,000 compounds, 0.21% hits; AID 651644; active means well fitted falling curve with a large enough effect; inconclusive means small, poorly fitted or top-dose-only effect; inactive means no such curve, though single readings can be large or run the other way; further: potency means the concentration at half of the fitted maximal effect; nearly all actives have a fitted effect of over 50% in size
#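 Fission yeast RE007 carrying one integrated HIV-1 vpr copy, seeded at OD 0.01 in PMG+AL medium with 23 nL pinned compound. Grown 24 h at 30 degrees; viability read by BacTiter-Glo luminescence after 5 min.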
# HCMV inh: human cytomegalovirus inhibition; activity change, negative = inhibition, % at 57.5 µM; 410,000 compounds, 4.5% hits; HFF cells, HCMV-luciferase reporter, 72 h; active compounds read low; in the data active means activity change below about -60%; inconclusive means no clear call, values can overlap the other calls; inactive means above about -39%
#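 Luciferase read-out from HCMV-luciferase-infected HFFs (MOI 1 PFU/cell) 72 h post infection at 37C; compounds added after 16 h cell attachment; activity normalized between buffer-only basal and Salinomycin (10uM) inhibitor controls.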
# Giardia FBPA inh: blocks Giardia fructose-bisphosphate aldolase activity. purified Giardia FBPA. Potency, µM (doses to about 59.6 µM), inactives show top-dose activity, negative = inhibition, most hits filed as inhibitors. 290,000 compounds, 0.71% hits; further: potency means the concentration at half of the fitted maximal effect; nearly all actives have a fitted effect of over 55% in size
# Target sequence (A8B2U2 whole entry, looked up): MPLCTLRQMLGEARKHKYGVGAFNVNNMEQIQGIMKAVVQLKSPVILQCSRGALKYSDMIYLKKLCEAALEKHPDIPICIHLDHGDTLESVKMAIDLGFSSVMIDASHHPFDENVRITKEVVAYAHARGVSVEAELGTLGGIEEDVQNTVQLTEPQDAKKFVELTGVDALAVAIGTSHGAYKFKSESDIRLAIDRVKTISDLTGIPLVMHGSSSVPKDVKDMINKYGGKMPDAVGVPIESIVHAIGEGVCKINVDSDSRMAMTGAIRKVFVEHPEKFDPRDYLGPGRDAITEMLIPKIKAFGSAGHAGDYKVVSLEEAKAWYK
#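 Giardia FBPA (40 nM reagent) was preincubated 10 min at RT with compound (up to 57.5 uM final), then substrate plus GAPDH/TPI/NAD/arsenate coupling system with diaphorase/resazurin was added; resorufin fluorescence (525/598 nm) was read after 20 min.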
# Sm TGR inh: inhibitors of Schistosoma mansoni thioredoxin glutathione reductase. 360,000 compounds, 3% hits. Potency, µM (series often up to 114 µM), for inactives: at the top dose activity change, negative = inhibition, actives largely listed as inhibitors. Q962Y6. purified TGR, DTNB reduction, TNB absorbance 405 nm. AID 485364; further: potency means the concentration at half of the fitted maximal effect; nearly all actives have a fitted effect of over 60% in size
#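 Kinetic colorimetric format: TGR-catalysed, NADPH-driven DTNB reduction monitored via TNB absorbance. Enzyme dispensed at 20 nM; compound exposure 15 min at room temperature before reaction start.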
# * = called active by the depositor; ? = inconclusive; nt = no result given; [ ] = another dose, or the depositor's remark. Hits are enriched below; roughly 7.7% of the tested compounds scored in any of these assays. Unless noted, the call rests on the fitted dose curve; in most records, active means well fitted curve in the direction sought with a large enough effect; inconclusive means small, poorly fitted or top-dose-only effect, or another doubt; inactive means no such curve, though single readings can be large; an effect the other way counts as inactive or inconclusive. On the % scale 0 is the no-effect control and ±100 the full control effect.
SMILES,FMDV inh,TbPYK inhibitor,RE007 growth inh,HCMV inh,Giardia FBPA inh,Sm TGR inh
O=[N+]([O-])c1ccc(Oc2ccc(S(=O)(=O)N3CCCCC3)cc2)cc1,?,-7%,-7%,-63*,-8%,-3%
CCN(CC)CCNC(=S)Nc1ccc2nc(N3CCCC3)cc(C)c2c1,-12%,-12%,-6%,-30,-5%,0%
O=C(c1ccc(S(=O)(=O)Cc2cc(F)ccc2F)c([N+](=O)[O-])c1)N1CCCCC1,?,0%,7%,?,-4%,8.9µM*
COc1cc2c(c(OC)c1OC)-c1ccc(O)c(=O)cc1C(NC(C)=O)CC2 (stereo unspecified),-8%,-23%,-4%,nt,-6%,-3%
Cc1ccc(C(=O)N2CCN(Cc3ccc4c(c3)OCO4)CC2)o1,-1%,1%,6%,0,2%,3%
CSc1nn(Cc2cccc(F)c2)c(N(C(C)=O)C(C)=O)c1S(=O)(=O)c1ccccc1,-3%,-4%,nt,-8,nt,?
Cc1cc(-c2nn(-c3ccccc3F)cc2CN2CCCC(CO)C2)c(C)s1 (stereo unspecified),-5%,5%,-15%,-86*,-10%,-5%
COc1cc2cc(C(=O)N3CC(COS(C)(=O)=O)c4ccc(O)cc43)[nH]c2c(OC)c1OC (stereo unspecified),6.3µM*,-3%,?,nt,nt,nt
O=C1NC2C3CC(c4ccccc43)C12 (stereo unspecified),-22%,-4%,1%,-70*,nt,nt
CCOc1ccc(-c2cc(C(=O)NCc3ccc(OCC)c(OC)c3)[nH]n2)cc1,-22%,-2%,nt,-5,nt,9%
CCN(CC)CCNC(=O)Cn1nc(Cc2cccnc2)c2ccccc2c1=O,-7%,0%,14%,5,-2%,2%
CCCCNC(=O)c1ccc2nc(-c3ccco3)c(-c3ccco3)nc2c1,-2%,?,-6%,7,?,7.9µM*
Nc1ccc(C(=O)N2CCN(S(=O)(=O)c3ccc(Br)cc3)CC2)cc1[N+](=O)[O-],-14%,1%,10%,-61*,nt,-11%
CCCCN(C(=O)CSc1nnc(-c2ccccc2)n1C)c1c(N)n(Cc2ccccc2)c(=O)[nH]c1=O,-19%,-12%,0%,21,-1%,-9%
Cc1ccc(/C=N/NC(=O)c2c[nH]c3ccccc23)s1,51%,5%,8%,-72*,nt,2%
Cc1oc(-c2ccc(Cl)cc2)[n+]([O-])c1C,33%,2%,-20%,3,3%,50µM*
COc1ccc(Cn2c(C(=O)O)c(CNCc3ccccc3F)c3ccc(OC)cc32)cc1,16%,-5%,nt,-76*,nt,-2%
COc1cc(Cl)c(NC(=O)c2cc3ccccn3n2)c(OC)c1,31%,-5%,nt,55,nt,-1%
Cc1ccc(S(=O)(=O)c2cn(CC(=O)Nc3ccccc3)c3cc4c(cc3c2=O)OCO4)cc1,-5%,-1%,nt,-9,nt,-4%
COc1ccccc1C(=O)N1c2ncnn2C2(CCCCC2)[C@@H]2CCCC[C@@H]21,-16%,-4%,nt,-5,nt,0%
Cc1ccc(NC(=O)COc2ncnc3c(Cl)cc(Cl)cc23)cc1[N+](=O)[O-],-19%,0%,19%,2,2%,4.5µM*
CCOC(=O)c1c(C)oc2nc(C)nc(N3CCN(c4ccccc4)CC3)c12,28µM*,1%,nt,?,nt,10%
Cc1ccc(Cn2c(SCc3ccc(C(=O)N4CCCCC4)cc3)nc3ccncc32)cc1,-18%,2%,nt,-60*,nt,-19%
O=C(CCS(=O)(=O)c1ccc2c(c1)NC(=O)CS2)NCCc1ccccc1,-3%,5%,0%,5,5%,32µM*
COc1ccc(CN2CCC(n3nccc3NC(=O)c3cccc(F)c3)CC2)cc1O,3%,-4%,18%,-87*,1%,19%
SMILES,FMDV inh,TbPYK inhibitor,RE007 growth inh,HCMV inh,Giardia FBPA inh,Sm TGR inh
COc1ccc(-c2cn[nH]c2-c2ccc(O)cc2O)cc1,?,-3%,19%,-88*,8%,15%
CCCCNC(=S)N/N=C1\C(=O)c2cccc3cccc1c23,-19%,-10%,-1%,-12,8%,6%
Oc1ccc(C[C@H]2CNC(=S)N2CC2CCCN2C[C@H](Cc2ccccc2)N2C[C@H](Cc3ccc(O)cc3)N(CC3CCCCC3)C2=S)cc1 (stereo partly specified),-20%,1%,-10%,-85*,nt,nt
O=c1c(-c2ccccc2)c1-c1ccccc1,nt,-6%,nt,nt,4%,3.5µM*
O=C(NC1CCC(O)CC1)c1ccc(-c2ccc(Cl)cc2)o1 (stereo unspecified),27%,-9%,13%,-8,nt,-5%
Cc1cc(C)cc(NC(=O)c2ccc(Cn3nc(C)c(Cl)c3C)o2)c1,?,-7%,20%,-4,-5%,?
C=CCn1c(O)c(CN2CCN(Cc3ccccc3)CC2)c(C)c(C#N)c1=O,-14%,3%,16%,22,?,45µM*
CCOc1ccccc1N(CC(=O)N1CCC(C(N)=O)CC1)S(=O)(=O)c1ccc(SC)cc1,28%,-7%,-11%,-70*,nt,-31%
Cc1ccc(-n2c(SCC(=O)N3CCCc4ccccc43)nnc2-c2cccnc2)c(C)c1,-19%,-6%,-8%,?,4%,1%
O=C(Cc1ccccn1)c1ccccc1,26%,0%,-19%,-9,nt,?
COc1ccc(N(Cc2nc3ccccc3[nH]2)Cc2nnnn2-c2c(C)cccc2C)cc1,nt,nt,nt,28,nt,nt
COc1ccc(OC)c(-c2noc(N3CCN(c4ccc(C(C)=O)cc4)CC3)n2)c1,?,9%,nt,-15,nt,21%
CCOC(=O)c1[nH]c2ccccc2c1NC(=O)c1ccc(OC(C)C)cc1,-8%,-2%,nt,29,nt,-1%
CNc1ccccc1C(C)(C)c1cc(-c2ccc(F)cc2)no1,?,-4%,15%,-85*,-2%,-15%
O=C(CSc1ccccc1)N1CCCC(N2CCN(c3cccc(Cl)c3)CC2)C1 (stereo unspecified),nt,nt,nt,-26,nt,nt
Cc1ccc2cc(CN(CC3CCCO3)C(=S)NCc3ccco3)c(=O)[nH]c2c1C (stereo unspecified),32%,-15%,4%,-63*,-7%,-19%
O=S(=O)(NCC(Nc1ccc(Cl)cc1)c1ccccc1)c1ccccc1 (stereo unspecified),-4%,-6%,nt,-35,-2%,8%
COc1cc(C(=O)O/N=C2/C=CC(=O)C(C)=C2C)cc(OC)c1OC,?,0%,5%,-105*,4µM*,-31%
